Hits are enriched below; roughly 3.8% of the tested compounds scored in any of these assays.
PrP UTR inh: suppresses PrP 5' UTR mRNA reporter expression | inhibition, % (test concentration not listed) | 340,000 compounds, 0.35% hits | AID 488862 | cell-based PrP 5' UTR mRNA reporter, plate reader; in the data active = inhibition above about 52%; also: 0 = median of the neutral control wells
Mtb FBA inh: Mtb fructose-bisphosphate aldolase inhibition; purified M. tuberculosis FBA, fluorescence read-out; 360,000 compounds, 2.3% hits; inhibition, % at 1 µM; P9WQA3; AID 588726;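 also: 0% = vehicle and 100% = reference inhibitor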
Target sequence (P9WQA3 whole entry, looked up): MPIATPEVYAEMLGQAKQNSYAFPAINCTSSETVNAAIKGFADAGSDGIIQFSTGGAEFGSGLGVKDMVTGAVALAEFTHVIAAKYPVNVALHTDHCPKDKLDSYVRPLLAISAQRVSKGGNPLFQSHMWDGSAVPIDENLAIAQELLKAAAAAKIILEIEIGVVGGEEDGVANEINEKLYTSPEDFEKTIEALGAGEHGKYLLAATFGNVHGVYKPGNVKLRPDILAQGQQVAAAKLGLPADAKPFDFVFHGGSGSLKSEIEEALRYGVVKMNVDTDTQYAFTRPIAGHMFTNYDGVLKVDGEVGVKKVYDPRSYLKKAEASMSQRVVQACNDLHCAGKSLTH
Mtb hypoxia rep: inhibitors of hypoxia-regulated fluorescent reporter in Mycobacterium tuberculosis; M. tuberculosis hypoxia-regulated fluorescent reporter, fluorescence; fluorescence inhibition, % (test concentration not listed); 300,000 compounds, 0.1% hits; AID 1159583; in the data active = fluorescence inhibition mostly above about 23%, no sharp cut-off; inactive = mostly below about 17%
PrPC TRFRET: inhibitors of human cell surface prion protein PrPC; inhibition, % at 13.8 µM; AID 720596; TR-FRET read-out; 370,000 compounds, 0.43% hits; P04156; in the data active = inhibition above about 24%; also: 0% = median of the test wells and 100% = reference compound wells
Yp Topo-I inh: blocks Yersinia pestis topoisomerase I activity. 360,000 compounds, 0.064% hits. activity, % at 10 µM. Y. pestis Topo-I cleavage product accumulation, plate reader; in the data active = activity above about 50%, passing the limit was not always enough
GDH-TPI counter-1: inhibits GDH-TPI coupling enzymes, artifact for Mtb FBA screen; 360,000 compounds, 1.2% hits; inhibition, % at 4.8 µM; GDH-TPI coupled enzyme counterscreen, NADH absorbance; in the data active = inhibition above about 30%;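 also: 0% = DMSO wells and 100% = wells lacking the enzyme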
Mtb FBA inh conf: confirmation of M. tuberculosis fructose-bisphosphate aldolase inhibitors; shares compounds with Mtb FBA inh; purified M. tuberculosis FBA, fluorescence read-out; inhibition, % at 1 µM; 5,600 compounds, 78% hits; AID 651616;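 also: 0% = vehicle wells and 100% = reference inhibitor wells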
GDH-TPI counter-2: counter-screen for M. tuberculosis FBA inhibitors: GDH-TPI coupled enzyme inhibition. shares compounds with Mtb FBA inh. GDH-TPI coupled enzyme counterscreen, fluorescence. inhibition, % at 1 µM. 5,600 compounds, 81% hits; in the data active = inhibition above about 10%
* = called active by the depositor; . = no result given; + = active, no number. Rule as the data show it, unless noted: active = inhibition above about 27%; inactive = the rest.

SMILES	PrP UTR inh	Mtb FBA inh	Mtb hypoxia rep	PrPC TRFRET	Yp Topo-I inh	GDH-TPI counter-1	Mtb FBA inh conf	GDH-TPI counter-2
CCCCCNc1nc2sc3c(c2c(=O)n1-c1cccc(Cl)c1)CCN(C)C3	-12	52*	-16	-1	33	21	109*	89*
CCOc1cc(S(=O)(=O)NC2CC2)c(OCC)cc1-n1cnnn1	-19	34*	2	-5	5	-5	184*	159*
Nc1nc2nc(-c3ccc(F)cc3)cc(C(F)(F)F)n2n1	-25	41*	14	-5	-5	-7	50*	40*
CCOC(=O)NC(=O)C(C#N)=NNc1cccc(Cl)c1	.	.	17	.	.	.	.	.
CC(NC(=O)OCc1ccccc1)C(=O)NNC(=O)C(Cc1ccccc1)NC(=O)OC(C)(C)C (stereo unspecified)	.	.	2	.	.	.	.	.
CC1CCN(C(c2cc3cc4c(cc3[nH]c2=O)OCO4)c2nnnn2CC2CCCO2)CC1 (stereo unspecified)	-27	3	-3	.	-6	6	.	.
CC(Oc1cc2oc(=O)c3c(c2cc1Cl)CCCC3)C(=O)NCc1ccccn1 (stereo unspecified)	-19	14	4	-1	27	13	.	.
Cc1c(C)c2ccc(OCC(=O)N3C[C@H]4C[C@@H](C3)c3cccc(=O)n3C4)c(C)c2oc1=O	-5	34*	.	0	1	14	68*	40*
NC(=O)c1ccccc1N	-17	86*	.	10	0	6	78*	54*
CC(C)C1NC(C(=O)O)Cc2c1[nH]c1ccccc21 (stereo unspecified)	-23	45*	.	-8	-9	9	164*	142*
O=[N+]([O-])c1ccc(Cl)c(-c2ccc(/C=N/c3c(-c4ccco4)nc4ccccn34)o2)c1	-8	-2	.	-14	-14	8	.	.
CCN(CC)CCNC(=O)c1cn(CC)c2cc(N3CCN(C(=O)c4ccco4)CC3)c(F)cc2c1=O	-14	22	2	0	7	4	.	.
CCOC(=O)C1=CN(Cc2ccc(OC)cc2)C=C(C(=O)OCC)C1c1cccs1	-35	32*	4	8	1	5	151*	136*
CCOC(=O)c1cc2c(s1)-c1c(C)cccc1OC2	-42	82*	-5	-4	38	17	14	17*
Cc1nn(-c2ccccc2)c(Cl)c1C=NNC(=O)c1cccnc1	.	.	4	.	.	.	.	.
CCOc1cc(C=NNC(N)=O)cc(Br)c1OCc1ccccc1	.	.	5	.	.	.	.	.
CC(=NNC(=O)c1ccc(CSc2nncn2C)cc1)c1ccc2ccccc2c1	.	.	7	.	.	.	.	.
O=C(NN=C/C(Cl)=C/c1ccc([N+](=O)[O-])cc1)C(=O)Nc1ccccc1C(=O)O	.	.	13	.	.	.	.	.
CCCCc1cc(=O)oc2cc(C)cc(OCC(=O)N3C[C@H]4C[C@@H](C3)c3cccc(=O)n3C4)c12	-1	42*	.	-2	7	13	51*	38*
COc1ccc(C2CC(=O)C=C(c3ccccc3OC)C2)cc1OC (stereo unspecified)	.	.	16	.	.	.	.	.
CCCCn1nc2cc(C(=O)NCC34CC5CC(CC(C5)C3)C4)ccc2c1OCC	-14	21	8	0	39	10	.	.
CN(C)c1nc(NCc2ccccc2)nc(NN=Cc2cccc(Br)c2)n1	.	.	-6	.	.	.	.	.
C#CCNC(=O)C1=CC(c2cn(C(C)=O)c3ccccc23)CC(OCc2ccc(CO)cc2)O1 (stereo unspecified)	.	.	-3	.	.	.	.	.
Cc1c(O)c2ccccc2n(-c2ccccc2)c1=O	-12	47*	-4	11	-4	16	77*	54*
COc1ccc(-c2cnc3c(NC(C)=O)cc(-c4ccccc4OC)cn23)cc1OC	.	9	.	0	30	9	.	.
SMILES	PrP UTR inh	Mtb FBA inh	Mtb hypoxia rep	PrPC TRFRET	Yp Topo-I inh	GDH-TPI counter-1	Mtb FBA inh conf	GDH-TPI counter-2
Cc1cccc(-c2oc3ccc(-c4ccc5c(c4)OCO5)cc3c2/C=C/c2ccc(N)cc2)c1	5	44*	.	.	2	21	135*	120*
COc1ccc(-c2ccc(-c3noc(C)n3)c(OC)n2)cc1	.	74*	-2	2	-2	13	93*	88*
CSc1ccc(/C=C/C(=O)OCC(=O)NC2CC2)cc1	-23	46*	-1	-4	6	25	95*	68*
C=CCN(C(=O)COc1ccccc1)c1nnc(-c2ccncc2)s1	-3	41*	12	-3	10	15	95*	70*
CC1(C)SC(=S)N(N=Cc2ccc(O)cc2)C1N(O)C(=O)Nc1ccc([N+](=O)[O-])cc1 (stereo unspecified)	.	.	-7	.	.	.	.	.
CCOc1ccc(CNC(=S)NN=Cc2ccncc2)cc1	.	.	1	.	.	.	.	.
COc1cc(C=NNC(=O)c2cc3ccccc3cc2O)ccc1OCCN1CCCCC1	.	.	1	.	.	.	.	.
COC(=O)C1=C(c2ccc(F)cc2OCc2ccccc2)CC2CCC1N2C(=O)NC1Cc2ccccc2C1 (stereo unspecified)	.	.	9	.	.	.	.	.
C=CCOc1cccc(CNc2cccc(C(=O)O)c2)c1	-47	28*	8	8	11	7	2	6
N#CC1(C#N)C(c2ccccc2)OC23CCCCC2C1(C#N)C(=N)O3 (stereo unspecified)	-38	75*	8	1	4	0	58*	64*
COCc1cc(C)nc(NC2CCCCC2)c1C#N	-14	85*	13	6	9	11	81*	67*
COc1cccc(CC(NC(C)=O)C(=O)NC2CCN(c3nc(C)cc(C)c3C#N)CC2)c1 (stereo unspecified)	-27	29*	.	8	0	-3	58*	52*
Cc1cccc2[nH]c3c(N4CCN(C(=O)c5ccco5)CC4)ncnc3c12	-47	44*	8	.	0	17	58*	42*
O=C(COc1ccc2oc(-c3ccccc3)cc(=O)c2c1)NCc1ccco1	-22	30*	.	.	20	6	90*	69*
CCCCCCCCCCCCCCCC[n+]1ccc(C=NO)cc1	.	.	12	.	.	.	.	.
C[C@H](NC(=O)OC(C)(C)C)C(=O)NN=Cc1ccc2nccnc2c1	.	.	2	.	.	.	.	.

Screens: PubChem, several laboratories
